High-throughput results (PubChem BioAssay)
D2 PAM-1: positively modulates the human D2 dopamine receptor allosterically; P14416; 340,000 compounds, 0.34% hits; HEK293 T-REx D2, calcium flux, EC20 dopamine potentiation; potentiation, % at 10 µM;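 active = potentiation over 3 SD above the plate norm, cut at about 30% in these data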
Target sequence (P14416 whole entry, looked up): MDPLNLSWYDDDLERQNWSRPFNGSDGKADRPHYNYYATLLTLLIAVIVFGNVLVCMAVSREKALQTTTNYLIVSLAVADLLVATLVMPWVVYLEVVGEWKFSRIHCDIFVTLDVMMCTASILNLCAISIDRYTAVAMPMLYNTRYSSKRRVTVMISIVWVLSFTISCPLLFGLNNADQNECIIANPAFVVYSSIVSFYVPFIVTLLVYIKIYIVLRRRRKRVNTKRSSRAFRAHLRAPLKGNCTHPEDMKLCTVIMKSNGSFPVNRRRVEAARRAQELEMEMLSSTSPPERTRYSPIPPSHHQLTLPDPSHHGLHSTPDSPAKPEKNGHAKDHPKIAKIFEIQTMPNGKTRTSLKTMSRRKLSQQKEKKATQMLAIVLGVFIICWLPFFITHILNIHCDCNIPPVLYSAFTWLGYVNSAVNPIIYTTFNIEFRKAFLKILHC
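Cells plated with tetracycline inducer and held overnight at 30 C; calcium dye loaded 30–90 min at room temperature; baseline taken, compound added and read 180 s; EC20 dopamine then added and read 180 s.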
D2 antagonist: D2 dopamine receptor (human) antagonism; P14416; HEK293 TREx D2 cells, calcium flux, dopamine EC80; inhibition, % at 10 µM; 340,000 compounds, 2% hits; in the data active = inhibition above about 30%; inactive = below that, where a call was filed
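In this primary screen, negative modulation is detected by tracking calcium flux after an EC80 dopamine challenge in inducible HEK293 T-REx D2 cells preexposed to test compound for 180 s.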
D2 ag-1: human D2 receptor agonism in beta-arrestin assay; P14416; DiscoveRx PathHunter D2 beta-arrestin, luminescence, 90 min; 100% = 57 uM dopamine signal; activation, % (test concentration not listed); 360,000 compounds, 0.084% hits; in the data active = activation above about 40%; inconclusive = between about 15% and that limit
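Agonist mode: compounds alone added to overnight-plated D2 PathHunter cells for 90 min at 37 C, with 57 uM final dopamine (EC100) defining full response. Beta-arrestin recruitment detected by chemiluminescent reagent, read after 1 h at ambient temperature.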
D2 PAM-2: potentiates the human D2 dopamine receptor allosterically. 360,000 compounds, 0.23% hits. P14416. DiscoveRx D2 beta-arrestin cells, luminescence, 90 min; 100% = 57 uM dopamine signal. potentiation, % (test concentration not listed); in the data active = potentiation above about 50%; inconclusive = mostly about 30% to 49%
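PathHunter D2 cells, attached overnight at 37 deg C, received compound in DMSO plus dopamine at EC20 (50 nM final) for 90 min at 37 deg C. Beta-arrestin recruitment was read as luminescence after 1 h with detection reagent at ambient temperature.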
D2 ag-2: activates the human D2 dopamine receptor; P14416; HEK293 T-REx D2 cells, calcium flux agonist mode; activation, % at 2 µM; 340,000 compounds, 0.53% hits;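 active = activation over 3 SD above normal in the single-dose calcium agonist read, cut at about 30% in these data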
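Tetracycline-induced HEK293 T-REx cells with force-coupled D2 receptor, plated overnight at 30 C, loaded with no-wash calcium dye. After a 10 s baseline, compound was pin-added and calcium flux read kinetically for 180 s; calcium rises flagged agonists.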
Large screens that a line does not name were inactive; ! = not confirmed by another sample. Only some compounds are listed: those with a hit (about 2.4% of all), similar ones and a draw of the others.

CCOc1ccc(N2CC(C(=O)Nc3ccc(S(=O)(=O)Nc4nccs4)cc3)CC2=O)cc1 (stereo unspecified)	D2 antagonist 32
O=C(Nc1cccc(Cl)c1)C1CCN(S(=O)(=O)Cc2ccccc2)CC1	none (no result: D2 antagonist, D2 ag-1, D2 PAM-2)
CN(CC(O)CN1CCOCC1)S(=O)(=O)O (stereo unspecified)	D2 antagonist 34!
CCCN1C(=O)/C(=C/c2c(N3CCNC(=O)C3CC(=O)OCC)nc3c(C)cccn3c2=O)SC1=S (stereo unspecified)	D2 ag-2 80.9
Cc1ccccc1N1CC(c2nc3ccccc3n2Cc2ccc(Br)cc2)CC1=O (stereo unspecified)	none (no result: D2 antagonist, D2 ag-1, D2 PAM-2)
Cc1cc(NC(=O)c2cc(Cl)ccc2Cl)ccc1-c1cc2ccccc2oc1=O	none (no result: D2 antagonist, D2 ag-1, D2 PAM-2)
COc1ccc2nc(SC)c(C#N)cc2c1	D2 antagonist 55
CC1(C(=O)NC2CCCCC2)CCC(=O)N1CC(F)(F)F (stereo unspecified)	none (no result: D2 PAM-1, D2 antagonist, D2 ag-2)
Cc1cc2c(cc1S(=O)(=O)N1CCN(c3cccc(C)c3C)CC1)OCC(=O)N2	D2 antagonist 50.0
COC(=O)CC1COc2ccccc2N1C(=O)c1ccc(C(C)(C)C)cc1 (stereo unspecified)	D2 ag-1 inconclusive, D2 PAM-2 59.1, D2 ag-2 33.0
CCOc1ccc(-c2c(C(=O)N/N=C/c3ccc(C)cc3)nnn2-c2nonc2N)cc1	D2 ag-2 39
CCc1ccc(CN(Cc2ccco2)c2cnc(S(C)(=O)=O)nc2C(=O)Nc2ccc(C)c(Cl)c2)cc1	none (no result: D2 antagonist, D2 ag-1, D2 PAM-2)
NNC(=O)CNS(=O)(=O)c1ccc([N+](=O)[O-])cc1	D2 antagonist 49
Cc1csc2nc(COC(=O)c3ccc(Cl)c([N+](=O)[O-])c3)cc(=O)n12	none
CCOc1ccc(-c2nc(-c3cccnc3)no2)cc1	none
CCOc1nc(-c2ccccc2)ccc1-c1noc(-c2ccc(C)cc2)n1	none (no result: D2 antagonist, D2 ag-1, D2 PAM-2)
COc1cc2c(C)nc(C)c(C#N)c2cc1OC	D2 PAM-1 39
COc1ccc(C(=O)Nc2ccc(O)c3ccccc23)cc1OC	D2 ag-1 inconclusive, D2 PAM-2 82 (no result: D2 PAM-1, D2 antagonist, D2 ag-2)
Cc1c(N2C(=O)c3ccc4c5c(ccc(c35)C2=O)CC4)c(=O)n(-c2ccccc2)n1C	D2 PAM-2 61
O=C(NC1CCCC1)c1cc(-c2ccccc2O)on1	D2 antagonist 48
O=C(COC(=O)c1c(F)cccc1F)Nc1ccc2[nH]c(=O)[nH]c2c1	D2 antagonist 65
CC(C)C(NS(=O)(=O)c1ccc2c(c1)oc(=O)n2C)C(=O)N1CCN(C2CCCCC2)CC1 (stereo unspecified)	D2 antagonist 30.6
COc1ccc(CCN(C)C(=O)C2CCN(Cc3ccc(C)cc3)CC2)cc1OC	D2 antagonist 47
O=C1Nc2ccccc2/C1=C/c1ccccc1Cl	none
C/C=C\C=C/C(=O)Nc1cccc(C2=NOC3(C2)C[C@@H](C(N)=O)N(C(=O)C2(C)CC2)C3)c1 (stereo partly specified)	none
Cc1ccc(-n2cc3c(c2-c2ccccc2Br)c(=O)n(C)c(=O)n3C)cc1N	none (no result: D2 antagonist, D2 ag-1, D2 PAM-2)
Cc1nc(-c2ccc(S(=O)(=O)N3CCN(c4cccc(Cl)c4)CC3)cc2)co1	none (no result: D2 antagonist, D2 ag-1, D2 PAM-2)
COc1cccc(NC(=O)CN(C)C(=O)CC(NC(=O)c2ccccc2Cl)c2ccccc2)c1 (stereo unspecified)	D2 antagonist 32
COc1ccc(S(=O)(=O)NC(C)C(=O)N2CCCC2)cc1C (stereo unspecified)	D2 antagonist 32
CCOC(=O)N1CCN(Cc2ccccn2)CC1	D2 PAM-1 44
CC1CCN(CCCNC(=O)c2cn(C)c3ccc(S(=O)(=O)N(C)C4CCCCC4)cc3c2=O)CC1	none (no result: D2 antagonist, D2 ag-1, D2 PAM-2)
COC(=O)/C(C#N)=C1/SC=C(C)N1c1ccccc1	D2 PAM-1 34 (no result: D2 antagonist, D2 ag-2)
Cc1ccc2c(CN3CCN(S(=O)(=O)/C=C/c4ccccc4)CC3)cc(=O)oc2c1	none
O=C(CCc1nc(-c2ccccc2)no1)Nc1cccnc1	D2 antagonist 57.9
CC(C)(C)NC(=O)c1ccc2nc(CCc3ccccc3)oc2c1	none (no result: D2 antagonist, D2 ag-1, D2 PAM-2)
COc1ccc(C(=O)O/N=C(\N)c2ccncc2)cc1OC	D2 ag-1 inconclusive, D2 PAM-2 85
Cc1cccc(NC(=O)CN(C)C(=O)c2ccc3ccccc3n2)c1C	D2 antagonist 30
COc1ccc(NC(=O)/C(Cl)=C(/Cl)S(=O)Cc2ccccc2)cn1 (stereo unspecified)	D2 antagonist 32
CCOc1cc(/C=N/NC(=O)c2nnn(-c3nonc3N)c2C)ccc1OCc1ccc(F)cc1	none
CC(=O)Nc1ccc2nc(SCCOc3ccccc3Cl)sc2c1	none (no result: D2 antagonist, D2 ag-1, D2 PAM-2, D2 ag-2)
CC(=O)OC1CCC2(C)C3CCC4(C)C(C(C)=O)CCC4C3CC3OC32C1 (stereo unspecified)	none (no result: D2 PAM-1, D2 antagonist, D2 ag-2)
CCOC(=O)c1ccc(CN(Cc2ccc(Cl)cc2Cl)S(=O)(=O)c2cccc(Cl)c2)cc1	none (no result: D2 antagonist, D2 ag-1, D2 PAM-2)
CCCNC(=O)COc1ncnc2sccc12	D2 antagonist 33
CC(C)c1nnc(N2C(=O)C(O)=C(C(=O)c3cccs3)C2c2ccccc2)s1 (stereo unspecified)	D2 antagonist 47.9, D2 ag-2 165.8
CCOCCc1nn2c(=O)cc(COC(=O)c3ccc(NC(=O)C4CCCCC4)cc3)nc2s1	none (no result: D2 antagonist, D2 ag-1, D2 PAM-2)
O=C(Nc1ccccc1N1CCOCC1)c1cccc(NS(=O)(=O)c2ccc(F)c(F)c2)c1	D2 antagonist 48
CC1(C)CSC(=NCc2ccccc2)N1C(=O)c1cccc([N+](=O)[O-])c1	D2 antagonist 54.1, D2 ag-2 83.2
CCOC(=O)CN1C(=O)C(Sc2n[nH]c(-c3cccc(C)c3)n2)CCc2ccccc21 (stereo unspecified)	none
Cn1cccc1-c1cc(C(=O)N/N=C/c2ccc(Cl)cc2)[nH]n1	D2 antagonist 35.0
O=C(Nc1ccccc1N1CCOCC1)c1ccccc1NS(=O)(=O)c1ccc(F)c(F)c1	none
CCOC(=O)c1cc(S(=O)(=O)Nc2ccc(Br)c(C)c2)[nH]n1	none (no result: D2 antagonist, D2 ag-1, D2 PAM-2)
CC(=O)Nc1ccc(Sc2ncccc2C(=O)Nc2ccc(F)cc2)cn1	D2 ag-2 33
CCc1ccc(NC(=O)c2ccc(F)c(S(=O)(=O)NCCc3ccc(OC)c(OC)c3)c2)cc1	none (no result: D2 antagonist, D2 ag-1, D2 PAM-2)
CCOC(=O)N1CCC(NC(=O)CS(=O)(=O)Cc2nc(-c3cccc(OC)c3)oc2C)CC1	D2 PAM-1 96.6
COc1cc(-c2nc3ccccn3c2/N=C/c2cc(OC)c(OC)c(OC)c2)ccc1O	D2 PAM-2 52 (no result: D2 PAM-1, D2 antagonist, D2 ag-2)
